High-throughput results as filed in PubChem.
Sampled rows, rich in hits. Any-hit rate of the full collection: about 27%.
CYP2C9 act – CYP2C9 (human) activation. P11712. recombinant CYP2C9, luciferin-H conversion, luminescence; stronger effect = higher value; factor 1 = untreated enzyme, 0 = blocked. activation factor at 5 µM. 1.4% of 96,000 active. AID 1024;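 active = activation factor of 2 or more for CYP2C9 at a 5 µM dose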
CYP2C19 inh – blocks human cytochrome P450 2C19; P33261; CYP2C19 Supersomes, luciferin-H EGE luminescence, 30 min; inhibition, % at 5 µM; 21% of 96,000 active;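 active = CYP2C19 inhibition above a set limit at 5 µM in the primary screen, cut at about 50% in these data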
Target sequence (P33261 whole entry, looked up): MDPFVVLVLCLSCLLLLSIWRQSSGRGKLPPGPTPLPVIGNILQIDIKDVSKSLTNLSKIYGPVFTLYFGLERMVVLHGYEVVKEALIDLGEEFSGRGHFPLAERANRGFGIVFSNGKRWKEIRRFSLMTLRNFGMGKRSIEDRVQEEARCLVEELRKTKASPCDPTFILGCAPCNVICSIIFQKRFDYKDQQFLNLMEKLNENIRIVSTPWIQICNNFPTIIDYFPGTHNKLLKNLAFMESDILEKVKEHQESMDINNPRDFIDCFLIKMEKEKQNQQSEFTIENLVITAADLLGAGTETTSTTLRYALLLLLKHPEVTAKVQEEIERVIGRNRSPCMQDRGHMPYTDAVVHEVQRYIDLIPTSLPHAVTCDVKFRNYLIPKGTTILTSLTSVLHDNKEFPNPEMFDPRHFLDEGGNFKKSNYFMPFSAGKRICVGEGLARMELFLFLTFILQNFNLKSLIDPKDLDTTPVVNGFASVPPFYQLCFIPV
sEH act – increases human soluble epoxide hydrolase activity; P34913; purified human sEH enzymatic activity, activator screen; activation, % at 2 µM; 0.04% of 91,000 active; AID 717; in the data active = activation above about 37%
sEH inh – inhibitors of human soluble epoxide hydrolase; inhibition, % at 2 µM; P34913; recombinant human sEH enzymatic activity assay; AID 707; 0.34% of 91,000 active; in the data active = inhibition above about 80%
CYP2C9 inhib – inhibitors of human CYP2C9; 20% of 96,000 active; CYP2C9 Supersomes, luciferin-H conversion, luminescence; inhibition, % at 5 µM; P11712;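 active = blocking of liver enzyme CYP2C9 beyond about 50% at 5 µM, limit read from the data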
CYP2C19 act – increases human CYP2C19 enzyme activity; AID 1025; activation factor at 5 µM; recombinant CYP2C19, luciferin-H EGE luminescence; stronger effect = higher value; 0 = fully inhibited enzyme, 1 = untreated enzyme; P33261; 96,000 tested, under 10 active;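 active = activation factor of at least 2 at 5 µM in the primary screen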
Numbers stand for hits; - = inactive; . = no result given.

SMILES	CYP2C9 act	CYP2C19 inh	sEH act	sEH inh	CYP2C9 inhib	CYP2C19 act
Cc1cc(/C=C2\SC(=Nc3ccccc3)NC2=O)c(C)n1-c1ccc(S(N)(=O)=O)cc1	-	-	-	-	60	-
COC(=O)c1nonc1NCn1nnc2ccccc21	-	-	-	-	-	-
COC(=O)c1ccccc1-c1ccc(/C=C2\C(=O)N(c3ccccc3)N=C2c2ccccc2)o1	-	94.1	-	-	82.8	-
CCCCOc1ccc(-c2nc(-c3cccnc3)no2)cc1	-	-	.	.	-	-
COC(=O)CSC1=C(C#N)C(c2ccc(C)cc2)C2=C(CCCC2=O)N1 (stereo unspecified)	-	-	-	-	-	-
CCn1c(N)c(C(=O)NC2CCCCC2)sc1=S	.	.	-	-	.	.
Cc1cc(C)n(-c2nc(-c3ccc(Cl)cc3)cs2)n1	-	-	-	-	-	-
COCc1[nH]nc2c1C(c1ccccc1Cl)C(C#N)=C(N)O2 (stereo unspecified)	-	-	-	-	-	-
COc1ccc(C(=O)N2CCCN(C)CC2)cc1S(=O)(=O)N1CCCc2ccccc21	-	-	.	.	50	-
Cc1nc2c(sc3nc4c(cc32)COC(C)(C)C4)c(=O)o1	-	-	-	-	72	-
Cc1cc(/C=C(\C#N)C(=O)NCc2ccco2)c(C)n1C1CCCC1	-	-	-	-	-	-
Cc1cc(C)c2c(c1)OC(O)(C(F)F)CC2=O (stereo unspecified)	-	88	.	.	-	-
O=C(CNCC1CCCO1)Nc1ccccc1N1CCCCCC1 (stereo unspecified)	-	-	-	-	-	-
Cc1ccc2cc(C)c3nnc(SCC(=O)Nc4nc5c(s4)CCCC5)n3c2c1C	-	-	-	-	50	-
COC(=O)c1cccc(NC(=O)CSc2nnnn2C)c1	-	-	-	-	-	-
Cc1cccc(C)c1N1CCN(S(=O)(=O)c2ccc(F)cc2)CC1	-	96.7	-	-	93.4	-
Fc1ccc(C(c2nnnn2C2CCCC2)N2CCN(Cc3ccncc3)CC2)cc1 (stereo unspecified)	-	91	-	-	81	-
CC(C)C1S/C(=N/N=C/c2cccs2)NC1=O (stereo unspecified)	-	-	-	-	-	-
CSc1oc(-c2ccco2)nc1S(=O)(=O)c1ccccc1	2.9	-	-	-	-	-
COc1cccc(NC(=O)c2ccccc2NS(C)(=O)=O)c1	-	-	-	-	65	-
CCCc1nc2ccccc2c(=O)n1/N=C/c1ccccc1O	-	62	.	.	86	-
Cc1ccc(C(=O)Nc2nc(=O)n(C(=O)CC(C)C)s2)cc1	-	-	.	.	84	-
Cc1c(C(=O)NCc2ccc3c(c2)OCO3)oc2ccc(S(=O)(=O)N3CCCCC3)cc12	-	-	-	-	59	-
COc1ccc(OC)c(S(=O)(=O)N2CCN(c3c(C)cccc3C)CC2)c1	-	50.5	-	-	97.7	-
CCOC(=O)c1[nH]c2cc3c(cc2c1NC(=O)CN1CCC(C)CC1)OCO3	-	61	-	-	68	-
SMILES	CYP2C9 act	CYP2C19 inh	sEH act	sEH inh	CYP2C9 inhib	CYP2C19 act
CCOC(=O)c1nnc(-c2cccs2)nc1Oc1ccccc1C(=O)OC	-	83	-	-	95	-
C/C(CC(=O)Nc1ccccn1)=N\NC(=O)Cc1cccc2ccccc12	-	-	-	-	-	-
COc1ccc(C(CNC(=O)c2ccc(S(=O)(=O)N3CCOCC3)cc2)N2CCCCC2)cc1 (stereo unspecified)	.	.	-	-	.	.
O=C(CCCn1c(=S)[nH]c2cc3c(cc2c1=O)OCO3)N1CCN(C2CCCCC2)CC1	-	-	-	-	50.1	-
CCCN(CCO)Cc1cccc(Cl)c1	-	-	-	-	-	-
COc1ccccc1C(=O)Nc1nc(-c2ccc(S(=O)(=O)N3CCOCC3)cc2)cs1	-	-	-	-	-	-
CCCC12CN(C(=O)c3ccc(OC)cc3)CC(C)(CN(C(=O)c3ccc(OC)cc3)C1)C2=O	-	-	-	-	-	-
c1ccc(Cn2ncc3c(N4CCCCC4)ncnc32)cc1	-	67	.	.	-	-
COc1ccc(CN2CCN(c3ccccn3)CC2)c(OC)c1	-	-	.	.	-	-
O=C(NCc1ccc2c(c1)OCO2)c1ccc(C2SCC(=O)N2Cc2ccco2)cc1 (stereo unspecified)	-	67	-	-	98	-
CC(C)c1ccc(NC2(C#N)C(=O)Nc3ccccc32)cc1 (stereo unspecified)	-	-	-	-	-	-
CSCCC(NC(=O)OC(C)(C)C)C(=O)NC(C(=O)NC(CC(C)C)C(N)=O)C(C)C (stereo unspecified)	-	-	-	-	-	-
COc1cc(/C=N/n2nnnc2N)ccc1O	-	-	-	-	-	-
Cc1[nH]nc(-c2ccc(O)c(C)c2O)c1-c1cnn(-c2ccccc2)c1	-	99	-	-	99	-
COC(=O)C(C(=O)Nc1cc(C)on1)C1CCCCCC1 (stereo unspecified)	-	64	-	-	52	-
O=C(Nc1ccccc1N1CCCCC1)c1ccc(N2C(=O)c3ccccc3C2=O)cc1	-	-	-	-	54.6	-
CCc1nnc(NC(=O)CSc2nnc(-c3cccnc3)n2CC)s1	-	-	-	-	-	-
CCOc1ccc(C(=O)NCc2ccco2)cc1	-	66	.	.	-	-
Cc1cc(C)c2cc(CN(Cc3nnnn3C3CCCCC3)CC3CCCO3)c(=O)[nH]c2c1 (stereo unspecified)	-	86	-	-	55	-
COC(=O)c1ccc(CSc2ncnc3c2oc2ccccc23)o1	-	-	-	-	-	-
COc1ccc(C(=O)N/C(=C\c2cccc3ccccc23)C(=O)NCCc2c[nH]c3ccccc23)cc1OC	-	50.2	-	-	65.1	-
Cc1cccc(NC(=O)CSc2nnc(C)n2Cc2ccccc2)c1	-	59	-	-	-	-
COc1ccccc1Oc1ccc(S(=O)(=O)N2CCCC2)cc1	-	56	-	-	78	-
O=C(N/N=C\c1cc(Br)cs1)C1COc2ccccc2O1 (stereo unspecified)	-	-	-	-	-	-
Cc1ccc2c(c1)cc(CN(Cc1ccc3c(c1)OCO3)C(=O)c1ccccc1)c1nnnn12	-	-	-	-	-	-
SMILES	CYP2C9 act	CYP2C19 inh	sEH act	sEH inh	CYP2C9 inhib	CYP2C19 act
O=C(N/N=C/c1ccco1)c1cc(-c2cccc3ccccc23)n[nH]1	-	-	-	-	-	-
Cc1cc(C)n(Cc2n[nH]c(=S)n2Cc2ccccc2)n1	-	-	-	-	-	-
CCCCOc1ccc(CNC(=O)NS(=O)(=O)c2ccc(OCC(C)C)cc2)cc1	-	-	-	-	90.4	-
O=C(Nc1nnc(C(F)(F)F)s1)C1COc2ccccc2O1 (stereo unspecified)	-	56.0	-	-	98.7	-
CCCCOc1ccc(Cl)cc1CSc1nnc(CC)n1N	-	54	-	-	64	-
Cc1cc(Nc2cc(C(=O)O)ccc2C)n2ncnc2n1	-	-	-	-	-	-
Nc1ccccc1SCC(=O)N1CCc2ccccc21	-	76	.	.	-	-
C=CCOc1ccccc1C1NC(=O)NC(C)=C1C(=O)NCc1ccccc1 (stereo unspecified)	-	-	-	-	-	-
COc1cnc(SCC(=O)O)[nH]c1=O	-	-	-	-	-	-
